Source: PubChem BioAssay (NCI)
Compounds without any hit were thinned out: in the full panel of roughly 79,000, 15% have a hit. No stated cut-off is given here; in the data, active means growth inhibition above about 70%; inactive means the rest.

Key:
[1] = NCI Yeast Anticancer Drug Screen. Data for the rad50 strain (AID 155);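 further: 0% = growth of vehicle-only cultures of the same strain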; conditions: S. cerevisiae rad50 strain growth inhibition; at 50.0 µM; active compounds read high
Summary of the method: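 Readout: growth inhibition relative to vehicle-treated cultures. Compound exposure was carried out in a genetically defined yeast strain deficient in DNA damage repair.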

[2] = NCI Yeast Anticancer Drug Screen. Data for the mec2-1 strain (AID 157); conditions: S. cerevisiae mec2-1 strain, at 50.0 µM, active compounds read high
Summary of the method: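 Readout is yeast growth inhibition, normalised to vehicle-treated controls, in the mec2-1 strain exposed to compound.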

[3] = NCI Yeast Anticancer Drug Screen. Data for the sgs1 mgt1 strain (AID 161);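 further: 0% = growth of cultures given vehicle only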; conditions: S. cerevisiae sgs1 mgt1 strain, at 50.0 µM, active compounds read high
Summary of the method: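 Yeast cells carrying a defined DNA-repair defect were exposed to test compounds. Growth inhibition was measured relative to vehicle-treated controls.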

[4] = NCI Yeast Anticancer Drug Screen. Data for the cln2 rad14 strain (AID 165);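 further: 0% = growth equal to vehicle treated cultures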; conditions: S. cerevisiae cln2 rad14 strain, at 50.0 µM, active compounds read high
Summary of the method: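 Relative to vehicle controls, growth inhibition of compound-treated cln2 rad14 yeast was recorded.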

[5] = NCI Yeast Anticancer Drug Screen. Data for the bub3 strain (AID 167); conditions: S. cerevisiae bub3 mutant strain, at 50.0 µM, active compounds read high
Summary of the method: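 Readout: yeast growth inhibition, expressed relative to vehicle-only wells. The test organism is a mutant strain from a panel with lesions in DNA repair or checkpoint genes.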

[6] = NCI Yeast Anticancer Drug Screen. Data for the mlh1 rad18 strain (AID 175); conditions: S. cerevisiae mlh1 rad18 strain growth inhibition; at 50.0 µM; active compounds read high
Summary of the method: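 Test agents were incubated with a yeast strain of defined genotype (DNA damage repair defect). Inhibition of growth was derived by comparison with vehicle-exposed cultures.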

Measured: growth inhibition

CCCCCCCCCCCCCC(=O)OCC(CCS(=O)(=O)O[C@H]1CC[C@@]2(C)C(=CC[C@@H]3C2CC[C@]2(C)C(=O)CCC32)C1)OC(=O)CCCCCCCCCCCCC (stereo partly specified)
inactive: [1] -32.8% | [2] -30.9% | [3] -15.3% | [4] -26.6% | [5] -22.2% | [6] -23.6%

OC(c1ccccc1)(c1ccc(-c2ccccc2)cc1)c1cccc2ccccc12 (stereo unspecified)
inactive: [1] 28.3% | [2] -14.2% | [3] 21.8% | [4] 9.2% | [5] -2.6% | [6] 5.35%

CCCCCOCC(O)CNCCNCC(O)COCCCCC (stereo unspecified)
inactive: [1] 8% | [2] 0% | [3] 14.3% | [4] -55.6% | [5] -23.2% | [6] 0%

O=CC1N=C(Cc2ccccc2)OC1=O (stereo unspecified)
inactive: [1] 25.6% | [2] 10% | [3] -6.2% | [4] -4.55% | [5] -7.35% | [6] 8.2%

O=C1C2C(C(=O)N1c1ccccc1)C1(c3ccccc3)CCC2(C(=O)c2ccccc2)O1 (stereo unspecified)
inactive: [1] 56.4% | [2] -14.3% | [3] 39.6% | [4] -16.4% | [5] 9.05% | [6] 23.4%

O=C(O)C[C@H]1CCCCC12CCOC2=O (stereo partly specified)
inactive: [1] 10.8% | [2] 6.7% | [3] -0.7% | [4] -18.6% | [5] 22% | [6] 9.85%

CC1(C)SC(N=C=Nc2ccccc2)CN1C=O (stereo unspecified)
inactive: [1] 8.55% | [2] 1.85% | [3] -14.4% | [4] -10.1% | [5] 9.5% | [6] -0.4%

ClC1CC2CC1C1COCC21 (stereo unspecified)
inactive: [1] 8.9% | [2] -5.35% | [3] -3.85% | [4] -16.2% | [5] -12.6% | [6] -8.9%

COC(=O)C(C)Oc1ccccc1 (stereo unspecified)
inactive: [1] 2.35% | [2] -28.2% | [3] -9.4% | [4] -4.8% | [5] -10% | [6] -18.5%

c1ccc(CNC(Cc2ccccc2)c2ccc(OCc3ccccc3)cc2)cc1 (stereo unspecified)
inactive: [1] -15.2% | [2] -17.6% | [3] 4% | [4] 11.8% | [5] -10.2% | [6] -10.6%

S=c1[nH]nc(SCc2ccc(Cl)cc2Cl)c2[nH]cnc12
inactive: [1] -2.15% | [2] 1.4% | [3] 11.4% | [4] -32.4% | [5] -0.5% | [6] -6%
